Laboratory results: ChEMBL document CHEMBL5606460, “ASAP - DENV-2 NS2B-NS3 protease fluorescence single point” (2024)
Hit rate of the full screen: of about 2,000 compounds, about 110 (5.5%) showed an effect of 50% or more. What follows is part of a selection rich in strong results, with near analogues and random picks from the rest.

Biological target: Genome polyprotein (dengue virus type 2) (UniProt P29990)
[1] = Thailand/16681/1984, Concentration 25.0 uM, Number of replicates 1.0

SMILES: O=c1c(N2CC[C@H](CO)C2)nccn1C1CC1
- inhibition (Thailand/16681/1984, Concentration 49.5 uM, Number of replicates 2.0, Standard deviation 2.4482264734756005 %): 8.46%
- inhibition (Thailand/16681/1984, Concentration 99.01 uM, Number of replicates 2.0, Standard deviation 2.8900822321462307 %): 18%
- inhibition (Thailand/16681/1984, Concentration 198.0 uM, Number of replicates 2.0, Standard deviation 2.1394185374850085 %): 33.2%

SMILES: CCn1c(=O)c(N2CC[C@@H](CO)C2)nc2ccccc21
- inhibition (Thailand/16681/1984, Concentration 49.5 uM, Number of replicates 2.0, Standard deviation 0.8446781408235627 %): 16.3%
- inhibition (Thailand/16681/1984, Concentration 99.01 uM, Number of replicates 2.0, Standard deviation 1.6946189057395897 %): 33.2%
- inhibition (Thailand/16681/1984, Concentration 198.0 uM, Number of replicates 2.0, Standard deviation 1.3775046688444705 %): 53.9%

SMILES: C[C@H](NC(=O)C1CCN(c2ccc(C=O)cc2)CC1)C12CC3CC(CC(C3)C1)C2
- inhibition [1]: 15%

SMILES: CN(C(=O)C1CCN(c2ccc(C=O)cc2)CC1)[C@H]1CCN(Cc2ccccc2)C1
- inhibition [1]: 13.8%

SMILES: Cc1nnc([C@H](C)n2cc(C3CCNCC3)c(C)n2)o1
- inhibition (Thailand/16681/1984, Concentration 49.5 uM, Number of replicates 2.0, Standard deviation 23.401160981224884 %): 6.09%
- inhibition (Thailand/16681/1984, Concentration 99.01 uM, Number of replicates 2.0, Standard deviation 17.471832455878243 %): 11.7%
- inhibition (Thailand/16681/1984, Concentration 198.0 uM, Number of replicates 2.0, Standard deviation 4.4669335919131345 %): -3.53%

SMILES: Cc1cc(CO)c2cccc(CC(=O)Nc3ccc(C(=O)O)o3)c2n1
- inhibition (Thailand/16681/1984, Concentration 49.95 uM, Number of replicates 2.0, Standard deviation 0.6719381020899052 %): 88.9%
- inhibition (Thailand/16681/1984, Concentration 99.9 uM, Number of replicates 2.0, Standard deviation 0.0646782165500299 %): 94%

SMILES: Cc1cc(CO)c2cccc(Cc3cccc(C(=O)Nc4ccc(C(=O)O)o4)c3)c2n1
- inhibition (Thailand/16681/1984, Concentration 49.95 uM, Number of replicates 2.0, Standard deviation 0.4498774840540114 %): 35.3%
- inhibition (Thailand/16681/1984, Concentration 99.9 uM, Number of replicates 2.0, Standard deviation 0.6611646932609445 %): 80.5%

SMILES: Cc1cc(CO)c2cccc(Nc3ccc(C(=O)O)o3)c2n1
- inhibition (Thailand/16681/1984, Concentration 49.95 uM, Number of replicates 2.0, Standard deviation 2.0261345521834873 %): 10.8%
- inhibition (Thailand/16681/1984, Concentration 99.9 uM, Number of replicates 2.0, Standard deviation 1.7612979174821286 %): 14%

SMILES: Cc1cc(CO)c2cccc(Cc3ccccc3C(=O)Nc3ccc(C(=O)O)o3)c2n1
- inhibition (Thailand/16681/1984, Concentration 49.95 uM, Number of replicates 2.0, Standard deviation 1.5990008562851066 %): 16.8%
- inhibition (Thailand/16681/1984, Concentration 99.9 uM, Number of replicates 2.0, Standard deviation 2.1056511568076566 %): 34.4%

SMILES: Cc1cc(CO)c2cccc(CC(=O)NC[C@H](C)O)c2n1
- inhibition (Thailand/16681/1984, Concentration 99.9 uM, Number of replicates 2.0, Standard deviation 0.37872079112567497 %): -9.3%

SMILES: Cc1cc(CO)c2cccc(Cc3cccc(C(=O)N[C@@H](C)C(N)=O)c3)c2n1
- inhibition (Thailand/16681/1984, Concentration 49.95 uM, Number of replicates 2.0, Standard deviation 0.7962665847500093 %): 6.57%
- inhibition (Thailand/16681/1984, Concentration 99.9 uM, Number of replicates 2.0, Standard deviation 0.21200201975767785 %): 24.1%

SMILES: O=Cc1ccc(N2CCC(C(=O)Nc3ccccc3Oc3ccccc3)CC2)cc1
- inhibition [1]: 14.2%

SMILES: c1ccc2c([C@H]3CCN(Cc4ccon4)C3)c[nH]c2c1
- inhibition (Thailand/16681/1984, Concentration 49.5 uM, Number of replicates 2.0, Standard deviation 1.9476178393933903 %): -2.85%
- inhibition (Thailand/16681/1984, Concentration 99.01 uM, Number of replicates 2.0, Standard deviation 2.5164078728535832 %): -2.25%
- inhibition (Thailand/16681/1984, Concentration 198.0 uM, Number of replicates 2.0, Standard deviation 2.4110409873352823 %): -1.68%

SMILES: O=Cc1ccc(N2CCC(C(=O)N3CCN(CCOc4ccccc4)CC3)CC2)cc1
- inhibition [1]: 11.7%

SMILES: CC(C)Nc1nc2ccc(C(=O)NCc3cnn(C)c3)cc2[nH]1
- inhibition (Thailand/16681/1984, Concentration 49.5 uM, Number of replicates 2.0, Standard deviation 2.4534347281334856 %): -3.32%
- inhibition (Thailand/16681/1984, Concentration 99.01 uM, Number of replicates 2.0, Standard deviation 2.252490861313308 %): -2.73%
- inhibition (Thailand/16681/1984, Concentration 198.0 uM, Number of replicates 2.0, Standard deviation 1.9859869815785558 %): -2.52%

SMILES: N#Cc1ccc(C[C@H](NC(=O)c2ccccc2)C(=O)NCCCCNC(=N)N)cc1
- inhibition (Thailand/16681/1984, Concentration 49.5 uM, Number of replicates 2.0, Standard deviation 0.6326801671633419 %): -5.12%
- inhibition (Thailand/16681/1984, Concentration 99.01 uM, Number of replicates 2.0, Standard deviation 1.2914777248245206 %): -4.14%
- inhibition (Thailand/16681/1984, Concentration 198.0 uM, Number of replicates 2.0, Standard deviation 0.45252363179091937 %): -1.98%

SMILES: N=C(N)NCCC[C@H](NC(=O)[C@H](Cc1ccc(CN)cc1)NC(=O)c1ccccc1)B(O)O
- inhibition (Thailand/16681/1984, Concentration 25.0 uM, Number of replicates 3.0, Standard deviation 0.03506963405710981 %): 99.2%
- inhibition (Thailand/16681/1984, Concentration 49.5 uM, Number of replicates 2.0, Standard deviation 0.000841588271065532 %): 99.2%
- inhibition (Thailand/16681/1984, Concentration 49.5 uM, Number of replicates 2.0, Standard deviation 0.023586050776272474 %): 99.1%
- inhibition (Thailand/16681/1984, Concentration 49.5 uM, Number of replicates 2.0, Standard deviation 0.03248746518177329 %): 99.4%
- inhibition (Thailand/16681/1984, Concentration 49.5 uM, Number of replicates 2.0, Standard deviation 0.05596562002585788 %): 99.3%
- inhibition (Thailand/16681/1984, Concentration 49.5 uM, Number of replicates 2.0, Standard deviation 0.06712205941408557 %): 99.5%
- inhibition (Thailand/16681/1984, Concentration 49.5 uM, Number of replicates 2.0, Standard deviation 0.09040060678362256 %): 99.2%
- inhibition (Thailand/16681/1984, Concentration 49.5 uM, Number of replicates 2.0, Standard deviation 0.09520737056259301 %): 99.3%
- inhibition (Thailand/16681/1984, Concentration 49.95 uM, Number of replicates 2.0, Standard deviation 0.47465039008435067 %): 97.5%
- inhibition (Thailand/16681/1984, Concentration 99.01 uM, Number of replicates 2.0, Standard deviation 0.0013325147625204256 %): 99.6%
- inhibition (Thailand/16681/1984, Concentration 99.01 uM, Number of replicates 2.0, Standard deviation 0.024875407165917744 %): 99.7%
- inhibition (Thailand/16681/1984, Concentration 99.01 uM, Number of replicates 2.0, Standard deviation 0.05930499912707304 %): 99.8%
- inhibition (Thailand/16681/1984, Concentration 99.01 uM, Number of replicates 2.0, Standard deviation 0.0639876825840274 %): 99.6%
- inhibition (Thailand/16681/1984, Concentration 99.01 uM, Number of replicates 2.0, Standard deviation 0.06968458780354793 %): 99.8%
- inhibition (Thailand/16681/1984, Concentration 99.01 uM, Number of replicates 2.0, Standard deviation 0.07464240588758142 %): 99.5%
- inhibition (Thailand/16681/1984, Concentration 99.01 uM, Number of replicates 2.0, Standard deviation 0.12292583554166162 %): 99.6%
- inhibition (Thailand/16681/1984, Concentration 99.9 uM, Number of replicates 2.0, Standard deviation 0.4080138623651106 %): 98.7%
- inhibition (Thailand/16681/1984, Concentration 198.0 uM, Number of replicates 2.0, Standard deviation 0.0010358009490037316 %): 99.7%
- inhibition (Thailand/16681/1984, Concentration 198.0 uM, Number of replicates 2.0, Standard deviation 0.007655216388730705 %): 99.8%
- inhibition (Thailand/16681/1984, Concentration 198.0 uM, Number of replicates 2.0, Standard deviation 0.011571838727151066 %): 99.8%
- inhibition (Thailand/16681/1984, Concentration 198.0 uM, Number of replicates 2.0, Standard deviation 0.02492935513201169 %): 99.9%
- inhibition (Thailand/16681/1984, Concentration 198.0 uM, Number of replicates 2.0, Standard deviation 0.05517797972088629 %): 99.9%
- inhibition (Thailand/16681/1984, Concentration 198.0 uM, Number of replicates 2.0, Standard deviation 0.06791509451566656 %): 99.8%
- inhibition (Thailand/16681/1984, Concentration 198.0 uM, Number of replicates 2.0, Standard deviation 0.07632018763310308 %): 99.6%

SMILES: NCc1ccc(C[C@H](NC(=O)c2ccccc2)C(=O)Nc2cccc(C(N)=O)c2)cc1
- inhibition (Thailand/16681/1984, Concentration 49.5 uM, Number of replicates 2.0, Standard deviation 0.2094720287352659 %): -3.21%
- inhibition (Thailand/16681/1984, Concentration 99.01 uM, Number of replicates 2.0, Standard deviation 1.2712236353041253 %): -1.98%
- inhibition (Thailand/16681/1984, Concentration 198.0 uM, Number of replicates 2.0, Standard deviation 0.9103772804850719 %): -0.193%

SMILES: O=Cc1ccc(N2CCC(C(=O)N3CCN(c4ccnc5cc(Cl)ccc45)CC3)CC2)cc1
- inhibition [1]: 1.86%

SMILES: CC(C)CC(=O)N1CCC(NC(=O)C2CCN(c3ccc(C=O)cc3)CC2)CC1
- inhibition [1]: 14.2%
